Measurements taken from PubChem BioAssay AID2685 (National Center for Advancing Translational Sciences (NCATS), 2010).
In all, about 320,000 compounds went through this assay and about 2,100 (0.66%) were called active. Not shown: some 53% with an inconclusive outcome. The sample holds actives, similar compounds and a random draw of the others, so the mix is not that of the screen. Calls come from the whole dose curve; as a rule, active = well fitted inhibition curve with a large enough effect in the signal ratio, with a control signal flat (not every such curve was filed as active); inconclusive = small, poorly fitted or top-dose-only effect, or effect the other way, or a change in a side signal; inactive = flat fitted curve, though single readings scatter; the % refers to the signal ratio.

Test: qHTS Assay for Lipid Storage Modulators in Drosophila S3 Cells;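 for cell number change: cells counted by Cell Tracker Red CMTPX staining in the red channel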; for lipid storage change, negative = inhibition: % is set by controls: 0 for no effect and ±100 for the full control effect
Settings: BODIPY lipid droplet fluorescence, 18-24 h, cells fed with added oleic acid; cell number change: measured here: cell count max response; series mostly up to 46.1 µM; lipid storage change, negative = inhibition: at the top concentration
Outline: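 Laser-scanning cytometry quantifies lipid droplet accumulation (500–530 nm total intensity; droplet/cell object ratio) in oleic acid-fed (400 uM added) Drosophila S3 cells treated with a concentration series. 20 uM Triacsin C defined 100% inhibition.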
Potency is the fitted concentration of half-maximal effect.

Row | SMILES | lipid storage change, negative = inhibition | cell number change | outcome | Potency
1 | CCS(=O)(=O)Nc1cccc(-c2ccc3nnc(-c4cccnc4)n3n2)c1 |  | -27% |  | 5.8 µM (active)
2 | CCc1n[nH]c(=S)n1/N=C/c1ccc(N(CC)CC)cc1 | 18.9% (inactive) | -4.64% |  | 
3 | Cc1nn(C)c(C)c1/C=N/NC(=O)CCn1nc(C)c([N+](=O)[O-])c1C | 9.31% (inactive) | -10.6% |  | 
4 | C=CCNC(=O)/C(C#N)=C\c1cc(Cl)c(O)c(OCC)c1 | -22% (inactive) | 2.03% |  | 
5 | CC(C)CCNC(=O)CCc1nnc(COc2ccccc2)o1 | 19.4% (inactive) | 3.37% |  | 
6 | COc1ccc(OC)c(S(=O)(=O)NC2CC2)c1 | -1.21% (inactive) | -2.27% |  | 
7 | O=C(CN1CCN(S(=O)(=O)c2ccccc2)CC1)NC1CC1 |  | -0.697% | inactive | 
8 | COCCSc1nc(N)c(NC(=O)c2ccco2)c(=O)[nH]1 | -9.67% (inactive) | -16.8% |  | 
9 | COc1cccc(N2CCN(C(=O)CN3C(=O)NC4(CCCC4)C3=O)CC2)c1 | -5.21% (inactive) |  |  | 
10 | Cn1ccnc1SCC(=O)c1ccc(Cl)cc1 | 0.461% (inactive) | 1.94% |  | 
11 | Cc1cccc(NC(=O)c2ccc([N+](=O)[O-])o2)c1 |  | 3.29% |  | 13 µM (active)
12 | COc1ccc(NC(=O)C2C3C=CC4(O3)C2C(=O)N(CCCN2CCCCC2)C4C(=O)NC2CCCC(C)C2C)cc1 (centres undefined) |  | 20.6% | inactive | 
13 | CCCCOc1ccc(C(O)(CCN2CCOCC2)c2ccccc2)cc1 (centres undefined) | -10.2% (inactive) | -14.2% |  | 
14 | O=C(/C(=C/c1ccccc1)c1ccccc1)N1CCCCC1 | -0.342% (inactive) | -13.6% |  | 
15 | COc1ccc(/C=C2\Cc3ccccc3C2=O)cc1OC |  | -17.4% | inactive | 
16 | CCN1CCN(Cc2ccc(OCc3ccccc3)c(OC)c2)CC1 | -9.35% (inactive) | -5.92% |  | 
17 | CCCn1c(O)c(N=NC(=O)CNC(=O)c2cccnc2)c2ccccc21 | 22.8% (inactive) | 6.42% |  | 
18 | COc1ccc(OC)c(NC(=O)NCCc2cccc(Cl)c2)c1 | 12.6% (inactive) | 4.18% |  | 
19 | Cc1cc(C)c2[nH]c(=O)c(CN(C(=O)C3CCCO3)C3CCCC3)cc2c1 (centres undefined) | 3.45% (inactive) | 9.83% |  | 
20 | CC1=C(C(=O)N(C)C)C(c2ccc(N3CCOCC3)cc2)NC(=O)N1 (centres undefined) | 10.6% (inactive) |  |  | 
21 | CN(Cc1cccc(F)c1)C(=O)c1cc(S(=O)(=O)N2CCOCC2)ccc1N1CCCC1 | 2.59% (inactive) | -6.74% |  | 
22 | O=C(NC1CCCC1)C(c1ccccc1)N(Cc1cccnc1)C(=O)Cc1cccs1 (centres undefined) | 17.7% (inactive) | -1.03% |  | 
23 | N=c1n(CCN2CCCC2)c2ccccc2n1CC(O)c1ccco1 (centres undefined) |  | 7.5% |  | 23.1 µM (active)
24 | CCCCCCCn1c(=N)n(CC(O)c2ccco2)c2ccccc21 (centres undefined) | -19.3% (inactive) | -4.47% |  | 
25 | O=C(Nc1ccncc1)c1sc2ccccc2c1Cl | 0.205% (inactive) | 17.8% |  | 
26 | CCOC(=O)c1ccc(-c2ccc(/C=N/NC(=O)CN(c3ccccc3Br)S(C)(=O)=O)o2)cc1 |  | -15.9% |  | 9.2 µM (active)
27 | CCOC(=O)C1=C(COc2ccccc2)NC(=O)NC1c1cccc([N+](=O)[O-])c1 (centres undefined) |  | 3.89% |  | 9.2 µM (active)
28 | O=c1cc(NCc2ccco2)[nH]c(=O)n1-c1ccc(Br)cc1 | 1.04% (inactive) | -12.2% |  | 
